The results in this text go back to PubChem BioAssay (NCATS).

Records with an inconclusive call do not appear. Values without a mark were called inactive. Activity calls are given as the source filed them. The call rests on the fitted dose curve; in most records, active means well fitted inhibition curve with a large enough effect; inconclusive means small, poorly fitted or top-dose-only effect; inactive means no such curve, though single readings can be large or run the other way. Positions of bridges follow the written chain, without caps; N, C: chain ends. Non-standard residues stand in square brackets, D forms with d. Residues, ends and D or L forms follow the SMILES beside them. *: point of attachment. X1 = CCC(C)C(N)C1=NC(C(=O)*)CS1; dOrn = NCCC[C@@H](N)C(=O)O
Potency means the concentration at half of the fitted maximal effect.

This assay is described as follows: BET inhibitor-based combinations targeting novel dependencies in MECOM-rearranged (r) AML: UCSD-AML1 cell line (AID 2202235). Further: nearly all actives have a fitted effect of over 40% in size.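 On viability (% of control): plate controls were DMSO vehicle wells for no effect and blank wells for full effect.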 Particulars: UCSD-AML1 AML cells viability, CellTiter-Glo, 48 h; series mostly up to 46 µM. From the text: Ecotropic viral insertion site 1 (EVI1) is located on chromosome 3q26.2 as part of the MECOM (MDS and EVI1 complex) locus. Under normal hematopoiesis, EVI1 is a regulator of hematopoietic stem cell maintenance and self-renewal and EVI1 levels decrease as the cells differentiate. In approximately 5-10% of de novo acute myeloid leukemia (AML) EVI1 is aberrantly expressed, including Chromosomal inv(3)(q21;q26.2) or t(3;3)(q21;q26.2) alterations (MECOM-r) that account for about 50% of AML with EVI1 overexpression 31. AMLs with high levels of EVI1 have a poor prognosis and an overall survival time averaging between 10-14 months. EVI1 overexpression confers resistance in leukemia cells, highlighting the need to develop new targeted therapies for EVI1 overexpressing AMLs. Here, we performed an unbiased chemical drug screening by evaluating the single agent activity of a collection of 2,480 oncology-focused, approved and investigational drugs (NCATS Mechanism Interrogation Plates, MIPE v5.0) against a panel of seven AML cell lines. These included four MECOM-r cell-lines (AML-191, AML-194, UCSD-AML1 and HNT-34) and three non-MECOM-r AMLs (MV4-11, OCI-AML3 and SET-2). Exploiting the mechanistic redundancy built in the library, we identified target-level sensitivities in MECOM-r AML cells and relative activity as compared to other AML subtypes.
A collection of 2480 mechanistically annotated dugs (MIPE v5.0) was used to screen four 3q26.2 rearranged AML cell lines and three non-3q26.2 rearranged AML cell lines. This library purposely exploits redundancy by including multiple inhibitors of key onco-targets, while simultaneously encompassing mechanistic diversity, targeting more than 800 distinct mechanisms of action. Briefly, cells were seeded in 5 uL of growth media using a Multidrop Combi dispenser into 1536 well white polystyrene tissue culture treated plates (Corning) at a density of 500cells/well. For each cell-line, for each of the 2480 drugs in MIPE v5.0 library, an 11-point dose curve was generated via a 1536 pin-tool. Plates were incubated for 48 hr at standard incubator conditions, covered by a stainless steel gasketed lid to prevent evaporation. Cell viability was determined by luminescence based, Cell Titer Glo assay (Promega). In detail, 3 uL of Cell Titer Glo were added to each well and plates were incubated at room temperature for 15 min with a stainless-steel lid in place. Luminescence readings were taken using a Viewlux (PerkinElmer) with a 2 s exposure time per plate. Compound dose-response curves were normalized to DMSO and empty well controls on each plate. Quantitative drug activity data from dose-response curves was determined utilizing area Under the Curve (AUC) and Z-transformed AUC (Z-AUC, a mean-centering transformation applied to each individual cell-line screened).
On the technique in general: ATP-based viability assays read luminescence as a measure of living cells.
For `COc1cccc2c(NCc3ccccc3)nc(-n3c(N)nc4ccccc43)nc12`, the Potency was 4.17 µM (active).

For `CS(=O)(=O)N1CCc2c(-c3cnc(N)nc3)nc(N3CCOCC3)nc21`, the Potency is 0.662 µM (active).

For the compound `CN1C2CCC1CC(OC(=O)C(CO)c1ccccc1)C2` (stereo not given), the Potency entry was “inactive”.

Regarding `CC1(C)Cc2c(-c3ccccc3)c(-c3ccc(Cl)cc3)c(CC(=O)O)n2C1`, the Potency entry was “inactive”.

As for `CC(C)(C)c1cc(NC(=O)Nc2ccc(-c3cn4c(n3)sc3cc(OCCN5CCOCC5)ccc34)cc2)no1`, the Potency entry was “inactive”.

Regarding `COc1c(OCCCN2CCOCC2)ccc2c3n(c(=NC(=O)c4cnc(N)nc4)nc12)CCN3`, the Potency is 0.0428 µM (active).

Consider `Nc1nccc(-c2ccc3noc(-c4ccc(Cl)cc4)c3c2)n1`, for which the Potency is 20.9 µM (active).

As to `Cc1cc(OCc2nnc(SC3CCCC3)n2-c2cccnc2)ccc1-c1ccc(S(C)(=O)=O)cc1`, the Potency is 5.9 µM (active).

With `O=C(NCC(=O)N1CCCC1)Nc1ccc2cnccc2c1`, the Potency entry is “inactive”.

As for `CC(Nc1ncnc2nc[nH]c12)c1cc2cccc(Cl)c2c(=O)n1-c1ccccc1` (stereo not given), the Potency is 3.72 µM (active).

As for `Cc1cc(F)c(C(=O)Nc2cccc(-c3nncn3C(C)C)n2)cc1-n1cnc(C2CC2)c1`, the Potency was 16.6 µM (active).

For `Cc1cc(O)c2c(c1)C(=O)c1cc(O)cc(O)c1C2=O`, the Potency result is “inactive”.

As to `N#Cc1cccc(-c2c[nH]c3ncnc(N4CCOCC4)c23)c1`, the Potency result was “inactive”.

Take `Cc1cc2c(C(C)C)c(O)c(O)c(C=O)c2c(O)c1-c1c(C)cc2c(C(C)C)c(O)c(O)c(C=O)c2c1O`: the Potency was 9.34 µM (active).

Consider `Cn1cc(-c2ccc(F)c(C(F)(F)F)c2)nc1C1CCN(c2ncnc3[nH]ncc23)CC1`, for which the Potency result is “inactive”.

As to `CN1c2ccccc2C(=O)N2CCc3c([nH]c4ccccc34)C21` (stereo not given), the Potency is 1.66 µM (active).

Regarding `CC(C)c1nn(-c2c(Cl)cccc2Cl)c2nc(Cc3ccc(OCCO)cc3)[nH]c(=O)c12`, the Potency was 0.0417 µM (active).

For the compound `CC(C)(C)NC(=O)[C@H]1CC[C@H]2[C@@H]3CC[C@H]4NC(=O)C=C[C@]4(C)[C@H]3CC[C@]12C`, the Potency result is “inactive”.

Take `CCN1CCN(Cc2ccc(NC(=O)c3ccc(C)c(NC(=O)c4cncc(-c5cccs5)c4)c3)cc2C(F)(F)F)CC1`: the Potency is 1.05 µM (active).

Consider `Cc1noc(-c2ccc(CSCCC(=O)O)cc2)c1NC(=O)OC(C)c1ccccc1Cl` (stereo not given), for which the Potency entry was “inactive”.

Consider `O=C(O)c1ccc(CCCc2ccc(OCCc3ccc(F)cc3)cc2)o1`, for which the Potency result is “inactive”.

Consider `CC(=O)[C@]1(O)Cc2c(O)c3c(c(O)c2[C@@H](O[C@H]2C[C@H](N)[C@H](O)[C@H](C)O2)C1)C(=O)c1ccccc1C3=O`, for which the Potency is 0.148 µM (active).

Turning to `OCc1ccc(-c2nn(Cc3ccccc3)c3ccccc23)o1`, the Potency was 20.9 µM (active).

Regarding `CC(C)NCC(O)c1ccc(O)c(O)c1` (stereo not given), the Potency result was “inactive”.

Consider `O=C1C[C@@H](c2ccc(O)cc2)Oc2cc(O)cc(O)c21`, for which the Potency result was “inactive”.

As to `CN(C)CCCN1c2ccccc2CCc2ccc(Cl)cc21`, the Potency result is “inactive”.

In the case of `CS(=O)(=O)OCCCCOS(C)(=O)=O`, the Potency entry is “inactive”.

Turning to `COC(=O)Nc1nc2ccc(C(=O)c3ccc(F)cc3)cc2[nH]1`, the Potency was 0.468 µM (active).

As for `CC(N[C@H]1CCCC[C@H]1NC(=O)c1ccc(Cl)cc1)c1cccc2ccccc12` (stereo not given in full), the Potency is 11.8 µM (active).

`CN(C[C@@H]1COCCO1)S(=O)(=O)Nc1ccc2ccc3ncc(-c4cnn(C)c4)cc3c(=O)c2c1`: the Potency was 5.9 µM (active).

As for `NCc1ccc(OCCCc2sc(-c3ccc4c(c3)/C(=N/Nc3nc5ccccc5s3)CCC4)nc2C(=O)O)cc1`, the Potency is 0.209 µM (active).

Regarding `C[C@@H](Oc1cc(-n2cnc3ccc(CN4CCN(C)CC4)cc32)sc1C(N)=O)c1ccccc1C(F)(F)F`, the Potency was 0.118 µM (active).

As to `O=P(O)(O)C(O)(Cn1ccnc1)P(=O)(O)O`, the viability (% of control) is 117% [at 5.12 µM].

In the case of `c1ccc(-c2oc3ncnc(NC[C@@H]4CCCO4)c3c2-c2ccccc2)cc1`, the Potency entry is “inactive”.

`Cc1cc(C(=O)Nc2cc(Oc3ccc4nc(NC(=O)C5CC5)cn4n3)ccc2C)n(C)n1`: the Potency was 9.34 µM (active).

On to `CCC(C)C(N)C1=NC(C(=O)N[C@@H](CC(C)C)C(=O)N[C@H](CCC(=O)O)C(=O)N[C@H](C(=O)N[C@H]2CCCCNC(=O)[C@H](CC(N)=O)NC(=O)[C@@H](CC(=O)O)NC(=O)[C@H](Cc3cnc[nH]3)NC(=O)[C@@H](Cc3ccccc3)NC(=O)[C@H]([C@@H](C)CC)NC(=O)[C@@H](CCCN)NC2=O)[C@@H](C)CC)CS1` (stereo not given in full) (X1-L[dE]IK[dOrn]I[dF]H[dD]N; lactam 4-C), for which the Potency result is “inactive”.

Consider `COc1cc(N2CCC(N(C)C)CC2)ccc1Nc1ncc(Cl)c(Nc2ccccc2P(C)(C)=O)n1`, for which the Potency was 2.63 µM (active).

As for `CCN1CCN(Cc2ccc(Nc3ncc(F)c(-c4cc(F)c5nc(C)n(C(C)C)c5c4)n3)nc2)CC1`, the Potency is 0.662 µM (active).

`COc1cc([C@@H]2c3cc4c(cc3[C@H](O)[C@H]3COC(=O)[C@H]23)OCO4)cc(OC)c1OC`: the Potency is 0.0417 µM (active).

Consider `CC(C)(C)OC(=O)CN(Cc1ccc(Cl)cc1)Cc1ccc([N+](=O)[O-])s1`, for which the Potency entry was “inactive”.
